Test results as given in PubChem BioAssay AID504710 (Sanford-Burnham Center for Chemical Genomics, 2011).
The source made the active and inactive calls.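 How the source made its calls: active means inhibition reaching about 16% in any single replicate (limit read from the data); inactive means the rest.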

molecular target: Hexokinase HKDC1 (Homo sapiens) (UniProt Q2TB90); assay: compounds lowering human HKDC1 activity – biochemical, single concentration, confirmation (AID 504710); conditions: recombinant HKDC1, G6PDH/diaphorase/resazurin fluorescence; at 20 µM; active compounds read high
Sequence (Q2TB90 whole entry, looked up): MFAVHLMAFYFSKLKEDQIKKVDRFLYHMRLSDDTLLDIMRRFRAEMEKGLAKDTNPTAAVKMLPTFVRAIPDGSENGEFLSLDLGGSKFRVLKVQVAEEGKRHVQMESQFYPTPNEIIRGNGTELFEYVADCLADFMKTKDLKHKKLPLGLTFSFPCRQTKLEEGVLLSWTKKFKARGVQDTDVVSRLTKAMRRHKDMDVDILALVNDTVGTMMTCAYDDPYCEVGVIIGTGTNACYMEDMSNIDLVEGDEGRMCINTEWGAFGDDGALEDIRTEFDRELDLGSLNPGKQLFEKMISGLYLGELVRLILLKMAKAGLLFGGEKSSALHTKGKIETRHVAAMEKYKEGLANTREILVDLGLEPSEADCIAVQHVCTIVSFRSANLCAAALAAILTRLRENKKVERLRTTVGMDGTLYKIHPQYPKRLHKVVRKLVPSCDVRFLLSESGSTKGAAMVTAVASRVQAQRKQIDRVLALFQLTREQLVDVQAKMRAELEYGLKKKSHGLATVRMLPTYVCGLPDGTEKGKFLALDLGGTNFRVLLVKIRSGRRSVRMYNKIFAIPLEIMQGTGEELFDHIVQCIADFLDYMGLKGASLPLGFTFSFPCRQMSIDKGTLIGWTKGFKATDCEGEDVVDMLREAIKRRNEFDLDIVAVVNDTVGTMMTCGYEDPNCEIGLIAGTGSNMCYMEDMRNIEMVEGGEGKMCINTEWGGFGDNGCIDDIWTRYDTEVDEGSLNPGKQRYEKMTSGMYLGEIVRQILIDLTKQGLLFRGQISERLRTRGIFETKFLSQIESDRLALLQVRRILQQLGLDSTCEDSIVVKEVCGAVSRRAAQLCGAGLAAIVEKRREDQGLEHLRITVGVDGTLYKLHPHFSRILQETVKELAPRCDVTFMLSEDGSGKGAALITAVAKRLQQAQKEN

Row | SMILES | inhibition
1 | COc1cc(C2c3c([nH]c(=O)[nH]c3=O)Nc3ccc4ccccc4c32)cc(OC)c1OC (configuration not stated) | 43.5% (active)
2 | O=C1C=C(c2c(O)ccc3ccccc23)c2ccccc2C1=O | 78.1% (active)
3 | CCc1nc2sc3c(=O)[nH]cnc3c2c2c1CSC(C)(C)C2 | 30.5% (active)
4 | Cc1cc(C)n2nc(SCc3nnc(SCc4ccccc4C)s3)nc2n1 | 69.2% (active)
5 | COC(=O)c1ccccc1NC1=C/C(=N\S(=O)(=O)c2cccs2)c2ccccc2C1=O | 62.6% (active)
6 | CC(=O)C1=C(c2ccccc2)N(C(C)=O)n2c(C)nnc2S1 | -125% (inactive)
7 | Cc1nc([N+](=O)[O-])c(Br)n1Cc1ccc(Cl)c(Cl)c1 | 53.8% (active)
8 | Cc1ccc(SC2=C(N(C)C)C(=O)c3ccccc3C2=O)cc1 | 59.9% (active)
9 | Cc1ccc(S(=O)(=O)/N=C2\C=C(Nc3cccc(C(=O)O)c3)C(=O)c3ccccc32)c(C)c1 | 57.8% (active)
10 | Clc1cccc(N=C2NN=C(c3ccc4c(c3)OCCO4)CS2)c1 | -99.6% (inactive)
11 | Cc1ccc(SC2=C(Sc3ccc(C)cc3)C(=O)c3ccccc3C2=O)cc1 | 69% (active)
12 | O=C(O)c1ccc(S(=O)(=O)/N=C2\C=C(Nc3ccccc3F)C(=O)c3ccccc32)cc1 | 75.7% (active)
13 | O=C1C(Cl)=C(NC(=O)c2ccccc2)C(=O)C(Cl)=C1NC(=O)c1ccccc1 | 41.4% (active)
14 | O=C(NC(=S)NNC(=O)c1cnccn1)c1ccc(F)cc1 | -36.1% (inactive)
15 | O=C(CN(C(=O)CCC(=O)Nc1ccccn1)c1ccc2c(c1)OCO2)NCc1ccc(F)cc1 | 31.3% (active)
16 | COc1ccc2cc(CCNC(=O)c3ccc(S(=O)(=O)N4CCCC4)cc3)c(=O)[nH]c2c1 | 59.8% (active)
17 | O=c1c2ccccc2nc(/C=C/c2cccnc2)n1Cc1ccccc1 | 60.7% (active)
18 | Cc1cccc2c(N=NC(=O)c3ccc(NS(=O)(=O)c4cccs4)cc3)c(O)[nH]c12 | 63.2% (active)
19 | O=C1C(SCCO)=C(SCCO)C(=O)c2ccccc21 | 84.1% (active)

Row | SMILES | inhibition
20 | COc1ccc(CN2C(=O)c3cccnc3C2O)cc1 (configuration not stated) | 35.8% (active)
21 | CCc1ccc2c(c1)C(NC(C)=O)C(=O)N2CCN1CCOCC1 (configuration not stated) | 57.2% (active)
22 | O=NNc1nc2ccccc2n1Cc1ccccc1 | -44.2% (inactive)
23 | NC1=C(Cl)C(=O)c2ccc(S(N)(=O)=O)cc2C1=O | -42.9% (inactive)
24 | Cc1ccc(NC2c3ncccc3C(=O)N2c2ccccc2C)cc1C (configuration not stated) | 36.2% (active)
25 | CSc1nc(N)nc2c1ncn2CC(=O)N[C@H](C)c1cccc2ccccc12 | -73.5% (inactive)
26 | CC(=O)NC1C(=O)N(CCN2CCOCC2)c2ccc(C)cc21 (configuration not stated) | 69.7% (active)
27 | Cc1nc([N+](=O)[O-])c(Br)n1CC(=O)c1ccc2ccccc2c1 | 40.1% (active)
28 | CC(=O)N(C1=C(Cl)C(=O)c2ccccc2C1=O)c1ccc(C(=O)O)cc1 | 64.4% (active)
29 | O=C(NC1=C(NC2CCS(=O)(=O)C2)C(=O)c2ccccc2C1=O)c1ccccc1 (configuration not stated) | 68.9% (active)
30 | CC(=O)NC1C(=O)N(CCN2CCOCC2)c2ccc(F)cc21 (configuration not stated) | 61.1% (active)
31 | Clc1ccc(N=c2ssnc2Cl)nc1 | -79.7% (inactive)
32 | COC(=O)c1ccccc1NC1=C/C(=N\S(=O)(=O)c2ccc(C(=O)O)cc2)c2ccccc2C1=O | 86% (active)
33 | CCN(CC)C(=O)c1ccc(C(=O)c2c(C)cc(C)cc2C)cc1 | -40.1% (inactive)
34 | COc1ccc(S(=O)(=O)Nc2cc(SCC(=O)O)c(O)c3ccccc23)cc1 | 47.2% (active)
35 | CC1COCC(C)N1C1=C(Cl)C(=O)c2ccccc2C1=O (configuration not stated) | 43.5% (active)
36 | Nn1cnnc1N/N=C/c1cc(Br)cc(Br)c1O | -31.9% (inactive)
37 | CC(=NNC(=S)N1CCCCC1)c1cccc(C)n1 | -39.6% (inactive)
